# PubChem BioAssay (NCATS)
# Records with an inconclusive call do not appear. Where a call stands in place of a potency, no number is given. Active and inactive are the calls of the source. The call rests on the fitted dose curve; in most records, active means well fitted inhibition curve with a large enough effect; inconclusive means small, poorly fitted or top-dose-only effect; inactive means flat fitted curve, though single readings scatter.
# Experiment: P-glycoprotein substrates identified in KB-8-5-11 adenocarcinoma cell line, qHTS therapeutic library screen (AID 1346987); further: nearly all actives have a fitted effect of over 65% in size
# Details: KB-8-5-11 (P-gp overexpressing) viability, CellTiter-Glo, 72 h; series mostly up to 44.5 µM
# How it was run: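 KB-8-5-11: colchicine-selected sub-line of KB-3-1 over-expressing P-gp; assay medium lacked colchicine. 72 h drug exposure at 37 degree C, CellTiter-Glo.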
# Potency means the concentration at half of the fitted maximal effect.
row,Compound,Potency
1,COc1cc2nc(N3CCC(N4CCCCC4)CC3)nc(NC3CCCCCC3)c2cc1OC,5.17 µM (active)
2,CN(C)CCCCC(=O)Nc1ccc(NC(=S)NC(=O)c2ccc(C(C)(C)C)cc2)cc1,13 µM (active)
3,COc1cc(Br)c(Nc2nc(-c3c(C)nc4ncccn34)cs2)c(Br)c1,2.31 µM (active)
4,COC(=O)CC(C)(O)CC(=O)OCc1ccc(O[C@@H]2O[C@H](CO)[C@@H](O)[C@H](O)[C@H]2O)cc1 (some centres undefined),inactive
5,CC(C)(O)/C=C/C1=CC(=O)[C@@](C)(O)C[C@H]1O,inactive
6,CC(C)CNCc1ccc(-c2ccccc2S(=O)(=O)N2CCCC2)cc1,inactive
7,COC(=O)CC(O)C1OC(c2ccccc2)C(O)C1O (centres undefined),inactive
8,O=C(OC[C@@]1(O)CO[C@@H](O[C@H]2[C@H](Oc3ccc(O)cc3)O[C@H](CO)[C@@H](O)[C@@H]2O)[C@@H]1O)c1ccc(O)cc1,inactive
9,C[C@@H]1CC[C@]2(C(=O)O)CC[C@]3(C)C(=CCC4[C@@]5(C)CC[C@H](O)C(C)(C)C5C(O)C[C@]43C)[C@@H]2[C@]1(C)O (some centres undefined),inactive
10,CC1CC[C@]2(C(=O)O)CC[C@]3(C(=O)O)C(=CCC4[C@@]5(C)CC[C@H](O[C@@H]6O[C@H](CO)[C@@H](O)[C@H](O)[C@H]6O)C(C)(C)C5CC[C@]43C)C2C1C (some centres undefined),inactive
11,COc1cc([C@H]2c3cc(O)c(OC)cc3C[C@@H](CO[C@@H]3O[C@H](CO)[C@@H](O)[C@H](O)[C@H]3O)[C@@H]2CO)ccc1O,inactive
12,CN1CCN(Cc2ccc(-c3cnc4[nH]cc(-c5ccc6[nH]ccc6c5)c4c3)cc2)CC1,7.31 µM (active)
13,CC1=CC(=O)CC(C)(C)C1CCC(C)O[C@@H]1O[C@H](CO[C@@H]2OC[C@@H](O)[C@H](O)[C@H]2O)[C@@H](O)[C@H](O)[C@H]1O (some centres undefined),inactive
14,CCc1ccc(Cc2ccc3c(c2)[C@]2(OC3)O[C@H](CO)[C@@H](O)[C@H](O)[C@H]2O)cc1,inactive
15,CN1CCC(Nc2nc(Nc3ccc(Oc4ccccc4)cc3)c3c(=O)[nH]cc(Br)c3n2)CC1,4.61 µM (active)
16,C[C@@H]1[C@H]2[C@H](O[C@@H]3O[C@H](CO)[C@@H](O)[C@H](O)[C@H]3O)OC=C(C(=O)O)[C@H]2C[C@@H]1O,inactive
17,O=[N+]([O-])c1cccc2[nH]c(CNc3nc(N4CCOCC4)nc4c3ncn4-c3ccsc3)nc12,0.103 µM (active)

row,Compound,Potency
1,CCCN1CCC(c2cccc(S(C)(=O)=O)c2)CC1,inactive
2,CC1CCC2(CO)C(C(=O)O)=CCCC2C1(C)CCc1ccoc1 (centres undefined),inactive
3,CC(C)/C=C1\NC(=O)C(C(C)C)n2c1nc1c(c2=O)C=CC=CO1 (centres undefined),inactive
4,COc1cc(N2CCOCC2)ccc1Nc1ncc(Cl)c(Nc2ccccc2NS(C)(=O)=O)n1,1.64 µM (active)
5,Cc1cn(C2C=CC(CO)O2)c(=O)[nH]c1=O (centres undefined),inactive
6,C=CC[C@]12C[C@@H](OC)C(=O)C(OC)=C1O[C@@H](c1cc(OC)c3c(c1)OCO3)[C@@H]2C,inactive
7,CC1=C(CCC(C)O[C@@H]2O[C@H](CO)[C@@H](O)[C@H](O)[C@H]2O)C(C)(C)CCC1=O (some centres undefined),inactive
8,CC(C)(C)NCCCNC(=O)c1cccc(Br)c1,inactive
9,Nc1ncnc2c1nc(N)n2[C@@H]1O[C@H](CO)[C@@H](O)[C@H]1O,1.16 µM (active)
10,COC(=O)CCc1cc2ccoc2c(OC)c1O[C@@H]1O[C@H](CO)[C@@H](O)[C@H](O)[C@H]1O,inactive
11,CC/C=C\[C@H](O)[C@H](O)C1=C(C)C(=O)[C@]2(O1)C(=O)N[C@@](OC)(C(=O)c1ccccc1)[C@@H]2O,inactive
12,C=C[C@H]1[C@H](O[C@@H]2O[C@H](CO)[C@@H](O)[C@H](O)[C@H]2O)OC=C(C(=O)OC)[C@H]1C[C@@H]1c2cc(O)c(O)cc2CCN1C(C)=O,inactive
13,OC/C=C/C=C/[C@H]1Cc2cc(O)cc(O)c2O1,inactive
14,COc1c(Nc2ncc(Cl)c(N[C@H]3[C@@H](C(N)=O)[C@@H]4C=C[C@H]3C4)n2)ccc2c1CC[C@@H](N1CCOCC1)CC2,8.2 µM (active)
15,CC(C)=CCC/C(C)=C/Cc1ccc(O)c(C2OC(=O)c3cc(C(=O)O)cc(O)c32)c1O (centres undefined),inactive
16,C=CC1C(OC2OC(CO)C(O)C(O)C2O)OC=C2C(=O)N3C(C(=O)O)Cc4c([nH]c5ccccc45)C3CC21 (centres undefined),inactive
17,CC(=O)OC1C(=O)C2(C)C(O)CC3OCC3(OC(C)=O)C2C(OC(=O)c2ccccc2)C2(O)CC(OC(=O)C(O)C(NC(=O)c3ccccc3)c3ccccc3)C(C)=C1C2(C)C (centres undefined),1.3 µM (active)
